We go through 2 molecules from PubChem BioAssay AID1159580 (chemical genetic matrix, 2015).

SMILES strings stand for the structures. The campaign covered roughly 5,500 compounds. About 2,000 (36%) were called active. Roughly 18% stayed inconclusive and do not appear here. The list shows a part of the results. Unmarked numbers belong to inactive results. Rule as the data show it: active = normalized growth mostly below about 0.91 (no sharp cut-off); inconclusive = no clear call, values can overlap the other calls; inactive = mostly above about 0.92.

The test is described as follows: chemical genetic growth profiling, strain panel (AID 1159580).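 Also: tested at 20 µM; growth read once vehicle control cultures reached saturation at 30 °C; 1 = growth at the plate median or of vehicle wells; lower values mean less growth of the strain.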 Particulars: growth OD.
[1] abbreviates: S. cerevisiae deletion strains, locus YMR263W, strain SAP30, active compounds read low.
[2] abbreviates: S. cerevisiae deletion strains, locus YNL153C, strain GIM3, active compounds read low.
Where [3] appears, read: S. cerevisiae deletion strains, locus YNL322C, strain KRE1, active compounds read low.

With `Cc1[nH]c2ccc(O)cc2c1CCN`, the normalized growth was 1 (S. cerevisiae deletion strains, locus YAL040C, strain CLN3, active compounds read low); 1.01 (S. cerevisiae deletion strains, locus YCL061C, strain MRC1 (second series), active compounds read low); 1.05 (S. cerevisiae deletion strains, locus YDR363W, strain ESC2, active compounds read low); 1 (S. cerevisiae deletion strains, locus YER002W, strain NOP16, active compounds read low); 1.01 under setting [1]; 1.03 under setting [2]. The normalized growth runs as follows: (S. cerevisiae deletion strains, locus YNL175C, strain NOP13, active compounds read low) 1.01; (S. cerevisiae deletion strains, locus YNL197C, strain WHI3, active compounds read low) 0.987; (S. cerevisiae deletion strains, locus YNL224C, strain SQS1, active compounds read low) 0.996; under setting [3], 1.02; (S. cerevisiae deletion strains, locus YOR083W, strain WHI5 (second series), active compounds read low) 0.999.
Turning to `N/C(Cc1cccc2ccccc12)=N/O`, the normalized growth is, setting by setting: (S. cerevisiae deletion strains, locus YAL013W, strain DEP1, active compounds read low) 1; (S. cerevisiae deletion strains, locus YBR229C, strain ROT2, active compounds read low) 1.02; (S. cerevisiae deletion strains, locus YDL101C, strain DUN1, active compounds read low) 1.01; (S. cerevisiae deletion strains, locus YDR150W, strain NUM1, active compounds read low) 0.986; (S. cerevisiae deletion strains, locus YEL061C, strain CIN8, active compounds read low) 1.02; (S. cerevisiae deletion strains, locus YGR078C, strain PAC10, active compounds read low) 1.01. The normalized growth was 1.02 (S. cerevisiae deletion strains, locus YHR030C, strain SLT2, active compounds read low); 1.02 (S. cerevisiae deletion strains, locus YHR087W, strain rtc3, active compounds read low); 1.02 (S. cerevisiae deletion strains, locus YJL187C, strain SWE1, active compounds read low); 1.02 (S. cerevisiae deletion strains, locus YJR043C, strain POL32, active compounds read low); 1.05 (S. cerevisiae deletion strains, locus YJR075W, strain HOC1, active compounds read low); 1.02 (S. cerevisiae deletion strains, locus YKL190W, strain CNB1, active compounds read low). For the same molecule, the normalized growth is 1.06 (S. cerevisiae deletion strains, locus YLR039C, strain RIC1, active compounds read low); 1.01 (S. cerevisiae deletion strains, locus YLR058C, strain SHM2 (second series), active compounds read low); 1.14 (S. cerevisiae deletion strains, locus YLR085C, strain ARP6, active compounds read low); 1.02 (S. cerevisiae deletion strains, locus YLR262C, strain YPT6, active compounds read low); 1.01 (S. cerevisiae deletion strains, locus YML094W, strain GIM5, active compounds read low); 1.03 (S. cerevisiae deletion strains, locus YMR219W, strain ESC1, active compounds read low). Moreover, the normalized growth reads like this: under setting [1], 1.04; (S. cerevisiae deletion strains, locus YMR307W, strain GAS1, active compounds read low) 1.17; under setting [2], 0.997; (S. cerevisiae deletion strains, locus YNL298W, strain CLA4 (second series), active compounds read low) 1.02; under setting [3], 1; (S. cerevisiae deletion strains, locus YNR030W, strain Alg12, active compounds read low) 1. Also, the normalized growth (S. cerevisiae deletion strains, locus YOL006C, strain TOP1, active compounds read low) is 1.05; the normalized growth (S. cerevisiae deletion strains, locus YPL055C, strain LGE1, active compounds read low) is 0.897; the normalized growth (S. cerevisiae deletion strains, locus YPL241C, strain CIN2, active compounds read low) was 1.22 [resistant] (active); the normalized growth (S. cerevisiae deletion strains, locus YPR135W, strain CTF4, active compounds read low) is 0.945; the normalized growth (S. cerevisiae strains, strain wild type, active compounds read low) is 1.02.
